Compounds with a hit are over-represented: about 3% of the library has one in this group of screens.
DAGLB inh – diacylglycerol lipase beta (human) inhibition. inhibition, % at 5.17 µM. 340,000 tested, 0.059% active. HEK293T DAGLB membrane lysate, EnzChek fluorogenic substrate. AID 504411; in the data active = inhibition above about 34%
PAFAH1B3 FP inh – blocks human PAF acetylhydrolase 1B catalytic subunit 3 | Q15102 | recombinant PAFAH1B3, FP-rhodamine probe, fluorescence polarization | inhibition, % at 3.39 µM | 340,000 tested, 0.28% active | AID 492972;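 active = inhibition above the screen-wide average of all tested compounds plus 3 SD, cut at about 25% in these data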
pPAFAH inh – pPAFAH (human) enzyme inhibition. 330,000 tested, 1.5% active. AID 463082. recombinant pPAFAH, FP-rhodamine probe fluorescence polarization. inhibition, % at 3.39 µM. Q13093;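 active = inhibition above the mean inhibition across the screen plus 3 SD, cut at about 25% in these data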;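 note: inhibitors block binding of the rhodamine activity-based probe so polarization drops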
Target sequence (Q13093 whole entry, looked up): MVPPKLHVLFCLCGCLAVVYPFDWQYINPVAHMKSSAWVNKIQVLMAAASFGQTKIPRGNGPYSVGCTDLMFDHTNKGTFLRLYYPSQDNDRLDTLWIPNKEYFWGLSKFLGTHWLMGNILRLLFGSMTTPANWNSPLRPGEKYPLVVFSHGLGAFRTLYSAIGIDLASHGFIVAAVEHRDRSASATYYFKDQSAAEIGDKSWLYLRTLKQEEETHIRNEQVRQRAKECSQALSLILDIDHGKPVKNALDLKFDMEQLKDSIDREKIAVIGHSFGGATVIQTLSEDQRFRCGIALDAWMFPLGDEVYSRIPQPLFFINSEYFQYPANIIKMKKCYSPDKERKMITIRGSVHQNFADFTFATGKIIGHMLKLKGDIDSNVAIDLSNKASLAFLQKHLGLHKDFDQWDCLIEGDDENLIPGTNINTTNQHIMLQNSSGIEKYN
PAFAH2 FP inh – PAFAH2 (human) inhibition. Q99487. inhibition, % at 3.39 µM. 340,000 tested, 0.99% active. recombinant PAFAH2, FP-rhodamine activity probe, fluorescence polarization;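 active = inhibition above the mean over all tested compounds plus 3 SD, cut at about 30% in these data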;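 note: inhibitors block probe labeling of enzyme so polarization drops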
ATG4B inhibitor – blocks human ATG4B protease cleavage of LC3 substrate. inhibition, % at 8.33 µM. 340,000 tested, 0.51% active. ATG4B cleavage of LC3-PLA2, NBD-HPC fluorescence, 1 h; in the data active = inhibition above about 40%
PAFAH1B2 FP inh – PAFAH1B2 (human) inhibition. inhibition, % at 3.39 µM. recombinant PAFAH1B2, FP-rhodamine activity probe, fluorescence polarization. 340,000 tested, 1.2% active;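 active = inhibition above the mean of all tested compounds plus 3 SD, cut at about 24% in these data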
Target sequence (P68402 whole entry, looked up): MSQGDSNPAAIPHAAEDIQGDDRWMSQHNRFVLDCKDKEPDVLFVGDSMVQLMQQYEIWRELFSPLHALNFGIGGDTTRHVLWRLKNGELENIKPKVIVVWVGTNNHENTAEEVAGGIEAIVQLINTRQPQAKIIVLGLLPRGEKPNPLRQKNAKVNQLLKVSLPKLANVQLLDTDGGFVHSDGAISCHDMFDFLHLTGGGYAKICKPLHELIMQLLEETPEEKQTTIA
PAFAH1B3 confirm – PAFAH1B3 (human) inhibition, confirmed. inhibition, % at 3.39 µM. shares compounds with PAFAH1B3 FP inh. recombinant PAFAH1B3, FP-Rh activity-based probe, fluorescence polarization. 390 tested, 30% active;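 active = average inhibition over triplicate runs above the hit cutoff set in the earlier primary screen, cut at about 25% in these data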
Hits are given with their value; i = inactive; nt = not tested or not shown.

SMILES	DAGLB inh	PAFAH1B3 FP inh	pPAFAH inh	PAFAH2 FP inh	ATG4B inhibitor	PAFAH1B2 FP inh	PAFAH1B3 confirm
COc1cccc(/C=N/NC(=O)c2ccc([N+](=O)[O-])cc2Cl)c1O	i	27.3	i	i	i	i	i
CS(=O)(=O)c1nc(S(=O)(=O)c2ccc(Cl)cc2)c(N2CCN(CCO)CC2)s1	i	i	i	i	i	i	nt
Cn1c(-c2ccccc2)cc(=NNS(C)(=O)=O)c2cc(S(=O)(=O)O)ccc21	i	nt	nt	nt	nt	nt	nt
CC1CCN(Cc2c(O)ccc3c2O/C(=C\c2ccco2)C3=O)CC1	i	i	i	i	i	i	nt
C=CC(=O)N=c1sc2ccccc2n1-c1ccccc1	i	55.4	i	i	i	i	47.3
COc1cc(NCCCNC(C)C)c2nccc(C)c2c1	i	40.2	nt	i	i	i	i
C=CCOc1ccc(Br)cc1/C=C1/SC(=Nc2ccc(C(=O)O)cc2)NC1=O	i	31.1	nt	i	i	i	i
CCOc1ccc(OCc2ccc(C(=O)N3N=C(C(F)F)CC3(O)C(F)F)o2)cc1 (stereo not drawn)	i	i	i	i	i	i	nt
O=C1/C(=N\S(=O)(=O)c2cccs2)C([n+]2ccccc2)=C([O-])c2ccccc21	i	48.6	i	i	i	i	35.0
C=CCn1c(NC(=O)c2ccccc2Cl)c(C#N)c2nc3ccccc3nc21	i	60.4	i	i	i	i	i
O=c1c(O)c(-c2ccc(O)cc2)oc2cc(O)cc(O)c12	i	29.6	i	i	i	i	i
Cc1ccc(C(=O)O)cc1N1C(=O)c2cccc3cc(Br)cc(c23)C1=O	i	56.6	i	i	i	i	56.9
Cc1ccc(/C(N)=N/OC(=O)CCC2CCCC2)cc1	i	i	i	i	i	i	nt
O=C(CCCN1C(=O)/C(=C/c2ccccc2)SC1=S)Nc1ccc(C(=O)O)c(O)c1	i	i	i	i	i	i	nt
COc1ccc(OC)c(Nc2cc3ccccc3c(=O)[nH]2)c1	i	37.6	i	i	i	i	i
O=C1c2ccccc2C(=O)N1OCCCN1C(=O)c2ccccc2S1(=O)=O	i	i	nt	i	i	i	nt
COc1ccc(CN2C=C3C(=O)C(C)(OC(=O)C4CCCC4)C(=O)C=C3C=C2c2ccsc2)cc1 (stereo not drawn)	i	i	i	i	i	i	nt
CC(=O)C(C(C)=O)C1(O)C(=O)c2ccccc2C1=O	i	34.1	i	i	i	i	i
Nc1nonc1N/N=C/c1c(O)ccc2ccccc12	i	31.0	i	i	i	i	i
C[C@@H]1O[C@@H](Oc2c(-c3cc(O)c(O)c(O)c3)oc3cc(O)cc(O)c3c2=O)[C@H](O)[C@H](O)[C@H]1O	i	44.1	i	i	i	i	i
CC(C)Cc1nnc(NC(=O)C23CC4CC(CC(C4)C2)C3)s1	i	i	i	i	i	i	nt
O=C(CC(Sc1ccc(Br)cc1)C(=O)O)c1ccc(F)cc1 (stereo not drawn)	i	i	i	i	i	i	nt
O=S(=O)(Nc1ccc(N=Nc2ccc(O)c3ccccc23)cc1)c1ccccc1	i	36.0	i	i	i	i	i
COc1ccc(C2C(Oc3ccccc3)C(=O)N2c2cc(C)ccc2C)cc1OC (stereo not drawn)	i	i	i	i	i	i	nt
O=C(COC(=O)c1ccc([N+](=O)[O-])s1)c1ccc[nH]1	i	32.8	i	i	i	i	26.2
SMILES	DAGLB inh	PAFAH1B3 FP inh	pPAFAH inh	PAFAH2 FP inh	ATG4B inhibitor	PAFAH1B2 FP inh	PAFAH1B3 confirm
S=C(Nc1ccc2nsnc2c1)N1CCCCCC1	i	32.1	i	i	i	i	i
O=C(Nc1ccncc1)C1CCN(S(=O)(=O)c2ccc(Cl)cc2)CC1	i	i	i	i	i	i	nt
CC1(NC(=O)c2cc(Cl)nc3ccccc23)CCS(=O)(=O)C1 (stereo not drawn)	i	35.3	i	i	i	i	i
Cc1nn(-c2ccccc2)c(N)c1-c1ccccc1	i	i	i	i	i	i	nt
FC(F)(F)c1cc(-c2ccco2)nc(NCc2ccccc2)n1	i	i	i	i	i	i	nt
O=C(O)c1oc2ccccc2c1CSc1ccccn1	i	i	i	i	i	i	nt
CNS(=O)(=O)c1cc(N)ccc1C	i	i	i	i	i	i	nt
O=C(c1cc(=O)c2ccccc2o1)N1CCCc2ccccc21	i	i	i	i	i	i	nt
CCOC(=O)c1sc(NC(=O)Nc2ccccc2)cc1C	i	26.6	i	i	i	i	i
COC(=O)N/N=C1/C/C(=N\NC(=O)OC)c2ccccc21	i	38.4	i	i	i	i	i
CCOc1ccccc1/C=C\c1nc(O)c([N+](=O)[O-])c(=O)[nH]1	i	28.3	i	i	i	i	i
O=C(/C=C/NNC(=O)c1ccccc1)c1ccc([N+](=O)[O-])cc1	i	28.6	i	i	i	i	i
Cc1ccc(OCC(=O)NC(C)c2ccccc2)cc1 (stereo not drawn)	i	i	i	i	i	i	nt
CCN1CCN(CCC(=O)Nc2ccc(F)c(F)c2)CC1	i	i	i	i	i	i	nt
CC(C)N(C(=O)COC(=O)c1cccc(C(=O)OCC(=O)N(C(C)C)C(C)C)n1)C(C)C	nt	nt	i	nt	i	nt	nt
[O-][n+]1onc2c1CCc1nnc(-c3ccccc3)cc1-2	i	77.7	i	i	i	i	84.1
Cc1nnc(NC(=O)C2CC(=O)N(c3ccc4c(c3)OCCO4)C2)s1 (stereo not drawn)	i	i	i	i	i	i	nt
COn1c(-c2ccccc2)nc2c1CCc1c-2no[n+]1[O-]	i	26.0	i	i	i	i	27.4
Cc1cc(=O)oc2cc(OCC(=O)Nc3ccc4[nH]c(=O)[nH]c4c3)ccc12	i	i	i	i	i	i	nt
CCN(CC)c1ccc(/C=N/Nc2nc3ccccc3[nH]2)c(O)c1	i	26.8	i	i	i	i	25.6
O=C(NN=Cc1ccc(F)cc1)c1ccccc1NS(=O)(=O)c1cccs1	i	i	i	i	i	i	nt
CCOC(=O)c1c(C)oc2c1C(=O)c1ccccc1C2=O	i	29.9	i	i	i	i	i
Nc1nc2ccccc2n1C(=O)c1cccs1	i	i	i	i	i	i	nt
CC(C(=O)NCCS(=O)(=O)c1ccc(Br)cc1)S(=O)(=O)c1ccc(Cl)cc1 (stereo not drawn)	i	i	i	i	i	i	nt
O=C(Nc1ccccc1N1CCOCC1)c1cccc(Oc2ccccc2)c1	i	i	i	i	i	i	nt
SMILES	DAGLB inh	PAFAH1B3 FP inh	pPAFAH inh	PAFAH2 FP inh	ATG4B inhibitor	PAFAH1B2 FP inh	PAFAH1B3 confirm
O=C(COC(=O)Cc1cccs1)NCC(=O)Nc1ccc(F)cc1	i	41.5	i	i	i	i	i
COc1ccc([C@H]2[C@H](C(=O)C(C)(C)C)N3N=Cc4ccccc4C3[C@]23N=C(c2ccccc2)OC3=O)cc1 (stereo partly drawn)	i	i	i	i	i	i	nt
CS(=O)(=O)N1CCc2cc(-c3csc(NC(=O)Cc4cccs4)n3)ccc21	i	36.1	i	i	i	i	i
c1ccc2nc3c(ccc4ccccc43)cc2c1	i	i	nt	i	i	i	nt
O=[N+]([O-])c1cc(Br)c(Nc2ccccc2)c([N+](=O)[O-])c1	i	36.0	i	i	i	i	29.1
Cc1ccc(/C=C2\SC(N3CCCC3)=NC2=O)cc1	nt	nt	i	nt	nt	nt	nt
O=C(O)CCCCCCCCCCCNC(=O)NC12CC3CC(CC(C3)C1)C2	i	25.6	i	i	i	i	i
O=C(Nc1ccc2c(c1)OCCO2)Nc1ccc2c(c1)OCO2	i	i	i	i	i	i	nt

Screening results deposited in PubChem by several laboratories.
